We go through 40 molecules from PubChem BioAssay (NCATS).

Results filed as inconclusive are left out. Values without a mark were called inactive. Calls of active or inactive are those of the source. The call rests on the fitted dose curve; in most records, active means well fitted inhibition curve with a large enough effect; inconclusive means small, poorly fitted or top-dose-only effect; inactive means no such curve, though single readings can be large or run the other way.
Potency means the concentration at half of the fitted maximal effect.

A short description of the experiment: BET inhibitor-based combinations targeting novel dependencies in MECOM-rearranged (r) AML: SET-2 cell line (AID 2202231). Further: nearly all actives have a fitted effect of over 35% in size. As to conditions: SET-2 AML cells viability, CellTiter-Glo luminescence, 48 h; viability: hits give low values, series mostly up to about 46 µM. An excerpt:
Ecotropic viral insertion site 1 (EVI1) is located on chromosome 3q26.2 as part of the MECOM (MDS and EVI1 complex) locus. Under normal hematopoiesis, EVI1 is a regulator of hematopoietic stem cell maintenance and self-renewal and EVI1 levels decrease as the cells differentiate. In approximately 5-10% of de novo acute myeloid leukemia (AML) EVI1 is aberrantly expressed, including Chromosomal inv(3)(q21;q26.2) or t(3;3)(q21;q26.2) alterations (MECOM-r) that account for about 50% of AML with EVI1 overexpression 31. AMLs with high levels of EVI1 have a poor prognosis and an overall survival time averaging between 10-14 months. EVI1 overexpression confers resistance in leukemia cells, highlighting the need to develop new targeted therapies for EVI1 overexpressing AMLs.
Here, we performed an unbiased chemical drug screening by evaluating the single agent activity of a collection of 2,480 oncology-focused, approved and investigational drugs (NCATS Mechanism Interrogation Plates, MIPE v5.0) against a panel of seven AML cell lines. These included four MECOM-r cell-lines (AML-191, AML-194, UCSD-AML1 and HNT-34) and three non-MECOM-r AMLs (MV4-11, OCI-AML3 and SET-2). Exploiting the mechanistic redundancy built in the library, we identified target-level sensitivities in MECOM-r AML cells and relative activity as compared to other AML subtypes.
A collection of 2480 mechanistically annotated dugs (MIPE v5.0) was used to screen four 3q26.2 rearranged AML cell lines and three non-3q26.2 rearranged AML cell lines. This library purposely exploits redundancy by including multiple inhibitors of key onco-targets, while simultaneously encompassing mechanistic diversity, targeting more than 800 distinct mechanisms of action. Briefly, cells were seeded in 5 uL of growth media using a Multidrop Combi dispenser into 1536 well white polystyrene tissue culture treated plates (Corning) at a density of 500cells/well. For each cell-line, for each of the 2480 drugs in MIPE v5.0 library, an 11-point dose curve was generated via a 1536 pin-tool. Plates were incubated for 48 hr at standard incubator conditions, covered by a stainless steel gasketed lid to prevent evaporation. Cell viability was determined by luminescence based, Cell Titer Glo assay (Promega). In detail, 3 uL of Cell Titer Glo were added to each well and plates were incubated at room temperature for 15 min with a stainless-steel lid in place. Luminescence readings were taken using a Viewlux (PerkinElmer) with a 2 s exposure time per plate. Compound dose-response curves were normalized to DMSO and empty well controls on each plate. Quantitative drug activity data from dose-response curves was determined utilizing area Under the Curve (AUC) and Z-transformed AUC (Z-AUC, a mean-centering transformation applied to each individual cell-line screened).
(Cellular ATP, detected with luciferase, serves as a proxy for viable cell number.)
A word on the viability: it is a read-out of living cells in per cent, often relative to untreated cells. In the case of `COc1cc(C)[nH]c(=O)c1CNC(=O)c1c(C)n([C@H](C)C2CCN(CC(F)(F)F)CC2)c2ccccc12`, the viability is 101%.
Take `Cn1cc(C2=C(c3cn(C4CCN(Cc5ccccn5)CC4)c4ccccc34)C(=O)NC2=O)c2ccccc21`: the viability is 103%.
As to `CC1(C)CC(O)CC(C)(C)N1O`, the viability is 115%.
As to `CCN(CC)C(=O)c1ccc(C2=CC3(CCNCC3)Oc3cccc(O)c32)cc1`, the viability is 99.6%.
Turning to `COc1ccc(N(C(=O)Oc2c(C)cccc2C)c2ccnc(Nc3ccc(N4CCN(C)CC4)cc3)n2)c(OC)c1`, the viability was 117%.
Consider `CC(C)(O)C(=O)Nc1ccc([N+](=O)[O-])c(C(F)(F)F)c1`, for which the Potency is 23500 nM (active).
For the molecule `CCC1(c2ccc(N)cc2)CCC(=O)NC1=O` (stereo not given), the viability was 114%.
As for `C[C@@]12OC(=O)[C@]1([C@@H](O)[C@@H]1C=CCCC1)NC(=O)[C@@H]2CCCl`, the Potency is 26.3 nM (active).
As to `COC(=O)[C@@]12OC[C@]34[C@H]([C@@H](O)[C@@H]1O)[C@@]1(C)CC(=O)C(O)=C(C)[C@@H]1C[C@H]3OC(=O)[C@H](OC(=O)/C=C(\C)C(C)C)[C@@H]24`, the Potency is 26.3 nM (active).
Consider `COc1cccc2c1C(=O)c1c(O)c3c(c(O)c1C2=O)C[C@@](O)(C(=O)CO)CC3OC1CC(N2CCOC(OC)C2)C(O)C(C)O1` (stereo not given in full), for which the Potency was 3.3 nM (active).
`C[C@@H]1CC[C@H]2[C@@H](C)C(=O)O[C@@H]3O[C@@]4(C)CC[C@@H]1[C@]32OO4`: the viability is 93.5%.
In the case of `Cc1sc2c(c1C)C(c1ccc(Cl)cc1)=N[C@@H](CC(N)=O)c1nnc(C)n1-2`, the Potency is 372 nM (active).
On to `CCNC(=O)C[C@@H]1N=C(c2ccc(Cl)cc2)c2cc(OC)ccc2-n2c(C)nnc21`, for which the Potency is 2630 nM (active).
In the case of `N#CC(O[C@@H]1O[C@H](CO[C@@H]2O[C@H](CO)[C@@H](O)[C@H](O)[C@H]2O)[C@@H](O)[C@H](O)[C@H]1O)c1ccccc1` (stereo not given in full), the viability was 93.9%.
With `CC(C)CC(N(C)C)C1(c2ccc(Cl)cc2)CCC1` (stereo not given), the viability was 99.9%.
Turning to `CCOc1ccccc1-n1c(C(C)N2CCN(C(=O)COc3ccc(Cl)cc3)CC2)nc2ccccc2c1=O` (stereo not given), the Potency was 1320 nM (active).
With `CC1=C(O)C(=O)C=C2C1=CC=C1[C@@]2(C)CC[C@@]2(C)[C@@H]3C[C@](C)(C(=O)O)CC[C@]3(C)CC[C@]12C`, the Potency is 934 nM (active).
As to `CC1(C)C(=O)N(c2ccc(C#N)c(C(F)(F)F)c2)C(=S)N1Cc1ccc(-c2cn[nH]n2)cc1`, the Potency was 16600 nM (active).
Consider `CN1C(=O)[C@@H](NC(=O)[C@H](CCC(F)(F)F)[C@H](CCC(F)(F)F)C(N)=O)N=C(c2ccccc2)c2ccccc21`, for which the viability is 114%.
Still for that read-out and setting: under `CC1=C2C[C@H]3[C@@H](CC=C4C[C@@H](O)CC[C@@]43C)[C@@H]2CC[C@]12O[C@@H]1C[C@H](C)CN[C@H]1[C@H]2C` stands 113%.
For the molecule `Cc1[nH]nc2ccc(-c3cncc(OC[C@@H](N)Cc4c[nH]c5ccccc45)c3)cc12`, the Potency was 1050 nM (active).
Turning to `CC(C)(O)/C=C\C(=O)[C@](C)(O)[C@H]1[C@H](O)C[C@]2(C)[C@@H]3CC=C4[C@@H](C=C(O)C(=O)C4(C)C)[C@]3(C)C(=O)C[C@@]12C`, the Potency was 1660 nM (active).
Turning to `CN(C)[C@@H]1C(=O)C(C(N)=O)=C(O)[C@@]2(O)C(=O)C3=C(O)c4c(O)cccc4[C@@](C)(O)[C@H]3[C@H](O)[C@@H]12`, the viability is 103%.
As for `C[C@]12Cc3cn[nH]c3C[C@@H]1CC[C@@H]1[C@@H]2CC[C@@]2(C)[C@H]1CC[C@]2(C)O`, the viability is 57.3%.
In the case of `C[C@]12CCC(=O)C(O)=C1CC[C@@H]1[C@@H]2CC[C@]2(C)C(=O)CC[C@@H]12`, the viability is 97.8%.
With `COC12C(COC(N)=O)C3=C(C(=O)C(C)=C(N)C3=O)N1CC1C2N1C` (stereo not given), the viability is 107%.
For the molecule `CC(C)(NC(=O)O[C@@H]1CN2CCC1CC2)c1csc(-c2ccc(F)cc2)n1`, the viability was 91.1%.
`CC[C@H]1/C=C\C=C/C[C@@H](C)[C@H](O)[C@@](C)(O)C(=O)[C@@H](C)[C@H](O)[C@@H](C)C(=O)[C@@H](C)[C@H](O)[C@@H](C)/C=C\C(=O)O[C@@H]2[C@H](C)[C@H](CC1)O[C@]1(CC[C@H](C)[C@H](C[C@@H](C)O)O1)[C@H]2C`: the Potency is 4170 nM (active).
Turning to `C[C@]12CC[C@H]3[C@@H](CC[C@@]45O[C@@H]4C(O)=C(C#N)C[C@]35C)[C@@H]1CC[C@@H]2O`, the viability is 112%.
Consider `O=C(CBr)N1CC([N+](=O)[O-])([N+](=O)[O-])C1`, for which the Potency is 38200 nM (active).
As for `CC(C)c1cccc(C(C)C)c1O`, the viability is 105%.
Consider `O=C(Oc1ccc([N+](=O)[O-])cc1)N1CCN(Cc2cccc(Oc3ccccc3)c2)CC1`, for which the viability is 110%.
With `C[C@@H]1O[C@@H](O[C@H]2C[C@@H](O)[C@]3(CO)[C@H]4[C@H](O)C[C@]5(C)[C@@H](C6=CC(=O)OC6)CC[C@]5(O)[C@@H]4CC[C@]3(O)C2)[C@H](O)[C@H](O)[C@H]1O`, the Potency was 74.2 nM (active).
As to `CCOC(=O)c1c(C(C#N)=CN)c2ccc(Cl)c(Cl)c2n1C`, the viability was 114%.
Consider `O=c1cccc2n1CC1CNC[C@H]2C1`, for which the viability was 119%.
Still for that read-out and setting: under `O=C(O)C(=O)c1cn(Cc2ccccc2)c2ccc(-c3ccc(OC(F)(F)F)cc3)cc12` stands 98.6%.
`CNC(=O)c1ccc(N2C(=S)N(c3ccc(C#N)c(C(F)(F)F)c3)C(=O)C23CCC3)cc1F`: the viability is 101%.
In the case of `CC(NC(C)(C)C)C(=O)c1cccc(Cl)c1` (stereo not given), the viability was 111%.
With `Cc1cc(SCc2sc(-c3ccc(C(F)(F)F)c(F)c3)nc2C)ccc1OCC(=O)O`, the viability is 99.6%.
Consider `C/C(=C\c1csc(C)n1)[C@@H]1C[C@@H]2O[C@@H]2CCC[C@H](C)[C@H](O)[C@@H](C)C(=O)C(C)(C)[C@@H](O)CC(=O)O1`, for which the Potency was 33.2 nM (active).
